PP5 primary: PP5 phosphatase inhibitors, primary screen, biochemical, fluorescence; Serine/threonine-protein phosphatase 5 (Homo sapiens), P53041; purified PP5c, OMFP substrate fluorescence; inhibition, % at 6.7 µM; 0.18% of 320,000 active;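 active = inhibition above the campaign's mean inhibition across all tested compounds plus 3 SD, cut at about 9.5% in these data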;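 also: 0% = DMSO only and 100% = 100 µM cantharidin control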
Fam108B inh: mouse Fam108B serine hydrolase inhibitors, primary screen, counter-screen for RBBP9 inhibitor project, biochemical, fluorescence polarization; recombinant Fam108B, FP-Rh probe fluorescence polarization; inhibition, % at 9.51 µM; 0.33% of 300,000 active; AID 1947, 2009;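 active = inhibition above the screen mean inhibition plus 3 SD, computed separately per campaign, cut at about 18% in these data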;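 also: inhibitors lower polarization as less probe binds the enzyme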
PME-1 inh: PME-1 inhibitors via competitive probe labeling, primary screen, biochemical, fluorescence polarization, FP-Rh probe, HTS. Protein phosphatase methylesterase 1 (Homo sapiens), Q9Y570. recombinant PME-1. inhibition, % at 5.9 µM. 0.53% of 320,000 active. AID 2130, 2009;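 active = inhibition above the campaign mean of all compounds plus 3 SD, cut at about 26% in these data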;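 also: competitive labeling of PME-1 active site by serine hydrolase directed probe; 0% = PME-1 with DMSO and 100% = wells lacking PME-1 enzyme; inhibitors block probe labeling so polarization falls and inhibition rises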
PP1 inh: PP1-alpha phosphatase inhibitors, primary screen, counter-screen for PP5 inhibitor project, biochemical, fluorescence, OMFP substrate, single point; purified PP1alpha; 0.9% of 320,000 active; inhibition, % at 6.7 µM; Serine/threonine-protein phosphatase PP1-alpha catalytic subunit (Homo sapiens), P62136; AID 2235, 2010;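 active = inhibition above the mean inhibition of all tested compounds plus 3 SD, computed separately for each screening campaign, cut at about 15% in these data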
Target sequence (P62136 whole entry, looked up): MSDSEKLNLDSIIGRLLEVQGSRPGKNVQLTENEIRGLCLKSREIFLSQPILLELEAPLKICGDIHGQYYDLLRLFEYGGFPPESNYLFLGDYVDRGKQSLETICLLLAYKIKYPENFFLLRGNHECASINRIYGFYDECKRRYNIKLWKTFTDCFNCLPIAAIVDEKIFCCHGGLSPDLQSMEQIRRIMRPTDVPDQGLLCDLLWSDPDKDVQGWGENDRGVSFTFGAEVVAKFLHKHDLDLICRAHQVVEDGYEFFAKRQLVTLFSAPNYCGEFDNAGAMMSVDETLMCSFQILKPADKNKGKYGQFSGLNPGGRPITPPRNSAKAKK
LYPLA1 inh: LYPLA1 inhibitors, primary screen, counter-screen for PME1 inhibitor project, biochemical, fluorescence polarization, FP-Rh probe ABPP | Acyl-protein thioesterase 1 (Homo sapiens), O75608 | recombinant LYPLA1 | inhibition, % at 5.9 µM | 0.16% of 320,000 active;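 active = inhibition above the mean of all tested compounds plus 3 SD, set per campaign, cut at about 14% in these data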;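 also: inhibitors block serine hydrolase probe labeling of LYPLA1 so polarization falls; 0% = enzyme with DMSO and 100% = wells lacking LYPLA1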
LYPLA2 counter: LYPLA2 inhibitors, primary screen, counter-screen for PME1 inhibitor project, biochemical, fluorescence polarization, FP-Rh probe ABPP; Acyl-protein thioesterase 2 (Homo sapiens), O95372; recombinant LYPLA2; inhibition, % at 5.9 µM; 0.38% of 320,000 active; AID 2177, 2009;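 active = inhibition above the screen-wide mean plus 3 SD, limit set per campaign, cut at about 26% in these data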;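 also: 0% = LYPLA2 with DMSO and 100% = wells lacking LYPLA2 enzyme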
PP5 inh confirm: PP5 phosphatase inhibitors, confirmation, biochemical, fluorescence, human; inhibition, % at 6.7 µM; 22% of 460 active; shares compounds with PP5 primary; Purified PP5, fluorogenic phosphatase substrate; in the data active = inhibition above about 9.5%
PP1 counter 3x: PP1 phosphatase inhibitors, counter-screen for PP5 inhibitor project, biochemical, fluorescence, triplicate. shares compounds with PP5 primary. AID 2355, 2010. inhibition, % at 6.7 µM. PP1 enzyme, fluorescent phosphatase substrate. 4% of 460 active; in the data active = inhibition above about 16%
Starred values were filed as active, the others as inactive; · = no result shown; ! = not active in a repeat. Sampled rows, rich in hits. Any-hit rate of the full collection: about 1.8%.

SMILES	PP5 primary	Fam108B inh	PME-1 inh	PP1 inh	LYPLA1 inh	LYPLA2 counter	PP5 inh confirm	PP1 counter 3x
CC(C)Oc1cccc(C(=O)NC(=S)N2CCN(c3ccc(C(F)(F)F)cc3[N+](=O)[O-])CC2)c1	2.0	3.1	-0.3	1.7	-7.5	7.6	·	·
CC1Oc2cc3oc4c(O)c5c(cc4c(=O)c3c(O)c2C1(C)C)C=CC(C)(C)O5 (stereo unspecified)	3.8	-3.3	-13.3	-0.8	-9.0	-9.1	·	·
Cc1onc(-c2c(Cl)cccc2Cl)c1C(=O)N/N=C(\N)COc1ccc(Cl)cc1	11.8*	-4.9	3.8	14.0	0.2	-7.3	0.4	7.0
Cc1ccc(C(=O)Nc2ccc(S(=O)(=O)N3CCOCC3)cc2)cc1Br	-0.3	-3.5	-4.4	1.3	-5.5	-8.2	·	·
O=C(Nc1ccccc1Cl)C1CCN(S(=O)(=O)c2cccc3nonc23)CC1	1.7	-2.8	-4.4	-0.7	1.5	-3.1	·	·
O=C(Nc1ccc(OC(F)(F)F)cc1)C1CCCN(C(=O)c2ccc(Cl)cc2)C1 (stereo unspecified)	13.6*	·	-3.2	-0.1	-4.2	1.3	4.0	2.5
C=C(C)CSC1=C(C#N)C(c2ccsc2)CC(=O)N1 (stereo unspecified)	10.7*	3.4	-0.6	-1.4	2.8	3.6	-5.4	-4.1
O=C(COc1cccnc1[N+](=O)[O-])c1ccc(Cl)s1	10.7*	5.0	5.7	7.8	-3.2	1.8	-4.2	1.8
CC(C)CC(=O)Nc1c2c(nn1-c1cccc(Cl)c1)CS(=O)C2 (stereo unspecified)	0.8	-3.8	-11.3	3.4	-0.6	-8.4	·	·
CSCCC(NC(=O)c1ccc([N+](=O)[O-])cc1Cl)C(=O)OC1CCCCC1=O (stereo unspecified)	-0.4	0.0	6.6	-5.3	-1.1	0.3	·	·
O=C(O)CCC(=O)c1c[nH]c2ccccc12	11.5*	1.7	3.3	-1.7	-3.4	-6.4	-6.1	-2.0
COc1cc(CNC(=O)c2cc3ccccc3oc2=O)cc(OC)c1OC	-0.6	-1.9	-2.2	-6.2	2.0	0.2	·	·
CCCn1c(SCC(=O)NC2CCCC2)nnc1-c1ccccn1	10.7*	-0.8	-1.5	-5.7	-2.4	-1.0	-2.9	-4.0
O=C(NC1CCCCC1)N1CCC(n2c(=O)[nH]c3ccccc32)CC1	18.9*	2.0	-4.4	11.2	-1.9	3.8	-1.8	-1.2
COc1ccccc1NS(=O)(=O)c1cccc(C(=O)N/N=C/c2ccc3c(c2)OCCO3)c1	2.4	3.9	1.4	2.0	-5.7	-8.9	·	·
CC(OC(=O)CCOc1ccccc1)C(=O)NC1CC1 (stereo unspecified)	-1.1	0.4	-2.0	-3.4	0.1	2.9	·	·
O=C(Nc1cccc2ncccc12)c1ccc(-c2ccc(Br)cc2)o1	12.7*	-1.2	-1.5	-1.2	-3.4	3.8	-2.0	-2.4
Cc1cnc(NC(=O)C2=C(O)c3ccccc3S(=O)(=O)N2C)s1	15.1*!	3.2	5.2	1.6	1.1	-1.0	-4.1	-2.4
Cc1ccc2c(Cl)c(C(=O)NCc3cccnc3)sc2c1	10.7*	0.1	5.4	0.4	-0.5	6.1	-3.6	-1.5
Cc1ccccc1-n1nc2c(c1NC(=O)COc1ccc(Cl)cc1)CS(=O)C2 (stereo unspecified)	1.2	2.5	0.1	-0.7	0.7	-1.8	·	·
FC(F)(F)c1ccc(CN2C[C@@H]3C(c4ccc(C(F)(F)F)cc4)C4(c5cccnc5)CC3(C4)[C@H]2c2ccccc2)cc1 (stereo partly specified)	2.0	-2.2	-4.0	1.5	1.1	-2.1	·	·
O=C1CC(N2CCN(c3ccc(Cl)cc3)CC2)C(=O)N1c1ccccc1 (stereo unspecified)	10.3*	1.1	-4.0	0.3	1.7	4.2	-2.0	-3.0
CCCCC1=NN(C(=O)c2cocc2C)C(O)(C(F)(F)F)C1 (stereo unspecified)	13.2*	6.7	-0.6	-0.7	1.9	2.5	-3.0	-3.7
Cc1ccc(S(=O)(=O)NCc2ccc(C(=O)N3CCc4ccccc4C3)cc2)cc1	2.3	0.9	-2.7	1.4	-4.7	10.1	·	·

Bioassay records as filed in PubChem BioAssay.
